We go through 38 compounds from PubChem BioAssay (NCATS).

The nature of assay [1]: qHTS Screen of the MIPE 4.0 Collection Against Ewings Sarcoma (EW8) (AID 1259255). Further: nearly all actives have a fitted effect of over 35% in size. Further: potency means the concentration at half of the fitted maximal effect. Particulars: EW8 Ewing sarcoma viability, CellTiter-Glo, 48 h; series mostly up to 45.8 µM. The essentials: (§1)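 Dose series incubated 48 h with cells in RPMI plus 5% FBS, glutamine and penicillin/streptomycin; cell viability then quantified via CellTiter-Glo.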
On the technique in general: In qHTS, concentration-response curves come from the screen itself.

Assay [2] is described as follows: qHTS Screen of the MIPE 4.0 Collection Against Ewings Sarcoma (TC71) (AID 1259253). Further: nearly all actives have a fitted effect of over 40% in size. Further: potency means the concentration at half of the fitted maximal effect. Particulars: TC71 Ewing sarcoma viability, CellTiter-Glo, 48 h; series mostly up to 45.8 µM. The gist of the method: as §1
The nature of assay [3]: qHTS Screen of the MIPE 4.0 Collection Against Ewings Sarcoma (TC32) (AID 1259256). Further: nearly all actives have a fitted effect of over 45% in size. Further: potency means the concentration at half of the fitted maximal effect. Particulars: TC32 Ewing sarcoma viability, CellTiter-Glo, 48 h; series mostly up to 45.8 µM. The gist of the method:
as §1

Assay [4] can be described thus: P-glycoprotein substrates identified in KB-3-1 adenocarcinoma cell line, qHTS therapeutic library screen (AID 1346986). Further: nearly all actives have a fitted effect of over 60% in size.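 Further: potency means the concentration at half of the fitted maximal effect; potency is for cytotoxicity meaning loss of cell viability.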 The conditions noted are these: KB-3-1 parental cells viability, CellTiter-Glo, 72 h; series mostly up to 44.5 µM. The essentials: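 Compounds were tested in dose-response against KB-3-1 and KB-8-5-11 cells at 37 degree C for 72 h, and viability was measured by luminescence. AC50 values came from curve fitting with class-based activity calls.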

Assay [5] can be described thus: Identifying Small Molecule Inhibitors of Pancreatic Cancer Stem Cells (A2780, Spheroid) (AID 1259357).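 Further: compound exposure lasted 48 h before the ATP luminescence read.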 Particulars: Potency: A2780 spheroid viability; series mostly up to 46.1 µM. The essentials: (§2)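 Monolayer and spheroid cultures are compared. Spheroids form over 14 days in stem cell medium on hydrogel-coated low-attachment plates, then are exposed to compound for 48 h before CellTiter-Glo luminescence.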

A short description of assay [6]: Identifying Small Molecule Inhibitors of Pancreatic Cancer Stem Cells (SN12C, Adherent) (AID 1259358).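 Further: cell survival measured after 48 h of compound exposure.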 Further: potency means the concentration at half of the fitted maximal effect. Particulars: viability/growth inhibition; series mostly up to 46.1 µM. The gist of the method:
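Endpoint: ATP-based luminescence, 48 h drug exposure. Bortezomib at 9.2 uM final as full-kill control; DMSO vehicle as negative control; activity normalized between vehicle and cell-free wells.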

Assay [7] in a line: Identifying Small Molecule Inhibitors of Pancreatic Cancer Stem Cells (SN12C, Spheroid) (AID 1259360). Particulars: Potency: SN12C spheroid viability; series mostly up to 46.1 µM. The gist of the method: as §2
A short description of assay [8]: qHTS assay to identify small molecule inhibitors of chordoma cells - UCH-2 (AID 1259356). The conditions noted are these: UCH-2 chordoma viability, CellTiter-Glo ATP luminescence, 48 h; series mostly up to 46.1 µM.

Molecules are shown by their SMILES. Several values for one entry are separate records, joined by “and”; a condition that tells them apart may be missing. Equal values may be shown once. Results filed as inconclusive are left out. Some compounds were tested as several samples or in several runs, with calls that do not always agree. Activity calls are given as the source filed them. The call rests on the fitted dose curve; in most records, active means well fitted curve in the direction sought with a large enough effect; inconclusive means small, poorly fitted or top-dose-only effect, or another doubt; inactive means no such curve, though single readings can be large; an effect the other way counts as inactive or inconclusive.

For the compound `CC1(C)OC2CC3C4CC(F)C5=CC(=O)C=CC5(C)C4C(O)CC3(C)[C@]2(C(=O)CO)O1` (stereo partly specified), the Potency result in assay [1] was “inactive”.
As for `O=C1NC(=O)C(c2cnc3ccccn23)=C1c1cn2c3c(cccc13)CN(C(=O)N1CCOCC1)CC2`, the Potency in assay [2] is 23.5 µM (active); in assay [3] it was 16.6 µM (active); in assay [4], 5.8 µM (active).
Regarding `CCC(c1ccc(O)cc1)C(CC)c1ccc(O)cc1` (stereo unspecified), the Potency in assay [1] is 1.87 µM (active); in assay [3], 1.48 µM (active).
As to `N#CC(=C1Nc2ccccc2S1)c1ccnc(OCc2ccc(CN3CCOCC3)cc2)n1`, the Potency in assay [1] is 5.26 µM (active); in assay [3], 7.43 µM (active).
As to `CC1(COc2ccc3c(c2)ncn3-c2ccc3cccc(N4CCC(N)CC4)c3n2)COC1`, the Potency result in assay [2] and in assay [3] was “inactive” in each case. For the same compound, in assay [4], the Potency was 10.3 µM (active).
Turning to `C[C@@]1(c2cc(-c3cncnc3)c(F)cc2F)CCSC(N)=N1`, the Potency result in assay [2], in assay [3] and in assay [4] was “inactive” throughout.
Regarding `Cc1csc(-c2nnc(Nc3ccc(Oc4ncccc4-c4ccnc(N)n4)cc3)c3ccccc23)c1`, in assay [1], the Potency was 0.0059 µM (active).
`C[C@@]1(C(=O)Nc2ccc(F)nc2)CCCN1c1nc(Nc2cc(C3CC3)[nH]n2)c2cccn2n1`: the Potency was 1.05 µM (active) in assay [1] and 0.418 µM (active) in assay [3].
In the case of `Cc1cccc(Nc2nc(N[C@@H]3CCCC[C@H]3N)ncc2C(N)=O)c1`, the Potency in assay [2] and in assay [6] was 18.7 µM (active) in each case. Further, the Potency entry in assay [5] and in assay [7] was “inactive” throughout.
In the case of `CCCCN(CCCC)CC(O)c1cc(Cl)cc2c1-c1ccc(Cl)cc1C2=Cc1ccc(Cl)cc1` (stereo unspecified), the Potency entry in assay [1] is “inactive”.
Regarding `Cc1ccc2c(=O)c3cccc(CC(=O)O)c3oc2c1C`, the Potency in assay [2] was 18.7 µM (active). For the same compound, the Potency result in assay [4] is “inactive”.
As for `CCCCc1ccc(NS(=O)(=O)c2ccc(C)c(C(=O)N3CCN(c4cccc(C)c4C)CC3)c2)cc1`, the Potency in assay [2] was 20.9 µM (active). In assay [6], the Potency entry is “inactive”.
Turning to `CCOC(=O)N1c2ccc(C(F)(F)F)cc2[C@@H](N(Cc2cc(C(F)(F)F)cc(C(F)(F)F)c2)C(=O)OC)C[C@H]1CC`, in assay [1], the Potency is 20.9 µM (active).
With `CCCCC(C)(C)[C@H](O)C=C[C@H]1[C@H](O)CC(=O)[C@H]1CC=CCCCC(=O)O`, the Potency is 18.7 µM (active) in assay [2] and 23.5 µM (active) in assay [3]. Also, the Potency result in assay [4] was “inactive”.
On to `O[C@@H](COc1cccc2ncccc12)CN1CCN(C2c3ccccc3[C@@H]3[C@H](c4ccccc42)C3(F)F)CC1` (stereo partly specified), for which the Potency in assay [1] was 23.5 µM (active).
Take `CC(=O)NCCC(=O)N[C@@H](CCC(N)=O)C(=O)N[C@@H](CO)C(=O)N[C@@H](CCC(N)=O)C(=O)N[C@@H](CCC(N)=O)C(=O)N[C@H](C(=O)N[C@@H](Cc1ccccc1)C(=O)N[C@]1(C)CCCCCCC=CCCC[C@@](C)(C(=O)N[C@@H](CCC(N)=O)C(=O)N[C@@H](CC(N)=O)C(N)=O)NC(=O)[C@H](CC(C)C)NC(=O)[C@H](CC(C)C)NC(=O)[C@@H](CCCNC(=N)N)NC(=O)[C@H](Cc2c[nH]c3ccccc23)NC(=O)[C@H](CC(C)C)NC(=O)[C@H](CC(N)=O)NC1=O)[C@H](C)O`: the Potency in assay [2] was 20.9 µM (active). In addition, the Potency entry in assay [5], in assay [6], in assay [7] and in assay [4] was “inactive” in each case.
Regarding `COc1cc(Nc2nc3ccccc3nc2NS(=O)(=O)c2ccc(NC(=O)c3ccc(C)c(OC)c3)cc2)cc(OC)c1`, the Potency in assay [2] was 20.9 µM (active); in assay [3], 18.7 µM (active). The Potency result in assay [4] is “inactive”.
`CN(C)N=Nc1nc[nH]c1C(N)=O`: the Potency result in assay [1] and in assay [3] was “inactive” each time.
Regarding `COc1cc2ncnc(Nc3cc(Br)c(O)c(Br)c3)c2cc1OC`, the Potency in assay [2] is 0.059 µM (active); in assay [3], 0.418 µM (active). In assay [4], the Potency entry was “inactive”.
As for `CC(C)(C)c1nc(-c2cccc(NS(=O)(=O)c3c(F)cccc3F)c2F)c(-c2ccnc(N)n2)s1`, in assay [1], the Potency was 18.7 µM (active).
In the case of `CCCCC[C@H](O)C=C[C@H]1[C@H](O)CC(=O)[C@H]1CCCCCCC(=O)O`, the Potency entry in assay [1] was “inactive”.
Consider `CS(=O)(=O)c1ccc(C2=C(c3ccccc3)C(=O)OC2)cc1`, for which the Potency in assay [2] is 18.7 µM (active). The compound was called inactive in assay [8].
For `CCOC(=O)[C@@H](N)CCC(=O)N[C@@H](CSCc1ccccc1)C(=O)N[C@@H](C(=O)OCC)c1ccccc1`, the Potency entry in assay [2], in assay [6] and in assay [7] was “inactive” each time.
For the compound `CCCCC[C@H](O)C=C[C@H]1[C@H](O)CC(=O)[C@H]1CC=CCCCC(=O)O`, the Potency in assay [2] was 18.7 µM (active); in assay [3], 20.9 µM (active). Further, the Potency result in assay [4] is “inactive”.
The like results for `CC(=O)O[C@]1(C(C)=O)CC[C@H]2[C@@H]3C=C(Cl)C4=CC(=O)[C@@H]5C[C@H]5[C@]4(C)[C@@H]3CC[C@@]21C` were, in that order, 13.2 µM (active), 16.6 µM (active) and “inactive”.
On to `CCC(=O)NCC[C@@H]1CCc2ccc3c(c21)CCO3`, for which the Potency entry in assay [1] and in assay [3] was “inactive” throughout.
`COc1ccc(-c2ccc3ncc4c(c3c2)n(-c2ccc(N3CCNCC3)c(C(F)(F)F)c2)c(=O)n4C)cn1`: the Potency in assay [2] is 0.0059 µM (active); in assay [4], 0.0231 µM (active).
In the same order, the values of `COc1ccc(-c2cc3nccn3c(Nc3ncccc3C(N)=O)n2)cc1OC` are 2.64 µM (active) and 6.51 µM (active).
Take `CCCCCCCCCCCCCCCC(=O)O[C@H]1[C@@H](O)[C@@H](O)[C@@H]([C@H](NC(=O)[C@@H]2C[C@@H](CCC)CN2C)[C@H](C)Cl)O[C@@H]1SC`: the Potency in assay [2] was 13.2 µM (active). Further, the Potency result in assay [4] is “inactive”.
As to `O=C(O)CCC=CCC[C@@H]1[C@H](N2CCCCC2)[C@@H](O)C[C@@H]1OCc1ccc(-c2ccccc2)cc1`, the Potency entry in assay [2], in assay [3] and in assay [4] was “inactive” throughout.
As for `O=C(CO)N1CCC(c2[nH]nc(-c3ccc(Cl)cc3)c2-c2ccncn2)CC1`, the Potency result in assay [2] and in assay [4] was “inactive” throughout.
With `Cn1c(=O)c(-c2c(Cl)cccc2Cl)cc2cnc(Nc3cccc(C(=O)O)c3)nc21`, the Potency result in assay [2], in assay [3] and in assay [4] was “inactive” each time.
Regarding `Cc1ccc(S(=O)(=O)Nc2nc3ccccc3nc2Nc2ccc3nsnc3c2)cc1`, the Potency in assay [2] is 12.9 µM (active); in assay [3] it was 16.2 µM (active); in assay [4], “inactive and 20.6 µM (active)”.
For the compound `CC1C(=O)OC2C(O)C34C5CC(C(C)(C)C)C36C(OC(=O)C6O)OC4(C(=O)O5)C12O` (stereo unspecified), in assay [2], the Potency was 14.8 µM (active). In addition, the Potency result in assay [3] and in assay [4] was “inactive” each time.
`O=C(NCCCCN1CCOCC1)c1cc2ccccc2o1`: the Potency entry in assay [2], in assay [3] and in assay [4] was “inactive” in each case.
Take `OC[C@H]1O[C@@H](Oc2ccc(O)cc2)[C@H](O)[C@@H](O)[C@H]1O`: the Potency in assay [2] was 18.7 µM (active). Besides, the Potency result in assay [4] is “inactive”.
`O=C1C(CCC(O)c2ccc(F)cc2)C(c2ccc(O)cc2)N1c1ccc(F)cc1` (stereo unspecified): the Potency result in assay [1], in assay [3], in assay [5], in assay [6] and in assay [7] was “inactive” throughout.
Consider `O=C(c1ccc(F)c(F)c1Nc1ccc(I)cc1F)N1CC(O)([C@H]2CCCCN2)C1`, for which the values for the Potency in assay [1] and in assay [3] were 23.5 µM (active) and 20.9 µM (active), respectively.
